About 21,000 targets were measured; listed, in parts, are those with the largest changes and a random draw of the rest.
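Note: competitive profiling in live THP-1 cells: cysteine peptides tagged with an iodoacetamide desthiobiotin (IA-DTB) probe, intensity after compound treatment relative to DMSO-treated cells.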

Compound in this assay: Cc1cc(ccc1-c1ccccc1)C(=O)N1CCCN(CC1)C(=O)CCl [compound 10]
Description: probe-labelled cysteine peptide fold change vs DMSO (competition) (log2 fold change); higher = less target engagement (more negative = stronger competition). The settings on record: 50 µM; THP-1; incubation time: 4 h.
Regarding “CTNNA1_P35221_461_MSASQLEALCPQVINAALALAAK (UniProt P35221)”, the “probe-labelled cysteine peptide fold change” value is 0.332. Take “CTR9_Q6PD62_196_TNPGCPAEVR (UniProt Q6PD62)”: the “probe-labelled cysteine peptide fold change” value was -0.0939.

As for “CSDE1_O75534_657_FQLCVLGQNAQTMAYNITPLR (UniProt O75534)”, the “probe-labelled cysteine peptide fold change” value was found to be 0.2.

Take “DNM1L_O00429_446_IIQHCSNYSTQELLR (UniProt O00429)”: the “probe-labelled cysteine peptide fold change” value is -0.0631. Consider “CTSH_P09668_272_TGIYSSTSCHK (UniProt P09668)”, for which the “probe-labelled cysteine peptide fold change” value is -0.114. For the target “CXXC1_Q9P0U4_38_KPDINCFMIGCDNCNEWFHGDCIR (UniProt Q9P0U4)”, the “probe-labelled cysteine peptide fold change” value is -1.06.

With “DBR1_Q9UK59_36_RGPGPVDLLLCCGDFQAVR (UniProt Q9UK59)”, the “probe-labelled cysteine peptide fold change” value is -0.183. In the case of “DCLRE1C_Q96SD1_34_AYFLSHCHK (UniProt Q96SD1)” it was -0.167. Next, “CRTAP_O75718_273_DFYLSIADHYVEVLECK (UniProt O75718)”: 1.08; “CPSF1_Q10570_1102_IELQEWEHVTCMK (UniProt Q10570)”: -0.201. On to “COMT_P21964_241_GSSCFECTHYQSFLEYR (UniProt P21964)”, for which the “probe-labelled cysteine peptide fold change” value is -0.0597.

On to “CORO1B_Q9BR76_25_NDQCYEDIR (UniProt Q9BR76)”, for which the “probe-labelled cysteine peptide fold change” value is -0.0083.

For the target “DDX17_Q92841_166+199_GGDVCPKPVFAFHHANFPQYVMDVLMDQHFTEPTPIQCQGFPLALSGR (UniProt Q92841)”, the “probe-labelled cysteine peptide fold change” value was -1.05. In the case of “COX17_Q14061_23+24_KPLKPCCACPETK (UniProt Q14061)” it was -2.25; in that of “DNAJB1_P25685_179_VSLEEIYSGCTK (UniProt P25685)”, 0.255. In the case of “DIAPH2_O60879_775_NEYDDLCEPEQFGVVMSSVK (UniProt O60879)” it was 0.261; in that of “CMTM3_Q96MX0_38_AFLCSLK (UniProt Q96MX0)”, -3.05. Next, “CNNM4_Q6P4Q7_220_IVQNCGTEK<|>CNNM2_Q9H8M5_293_IVQNCGTEK (UniProt Q9H8M5+Q6P4Q7)”: -0.279; “DDAH2_O95865_220_AMAVLTDHPYASLTLPDDAAADCLFLRPGLPGVPPFLLHR (UniProt O95865)”: 0.0115. On to “CYB5R4_Q7L1T6_278_CQLISK (UniProt Q7L1T6)”, for which the “probe-labelled cysteine peptide fold change” value is -0.00326. Next, “COPG1_Q9Y678_440_ETGLSHLCEFIEDCEFTVLATR (UniProt Q9Y678)”: 0.125; “DGLUCY_Q7Z3D6_316_GIGHLLCK (UniProt Q7Z3D6)”: 0.0827.

For the target “CNN2_Q99439_215_CASQVGMTAPGTR (UniProt Q99439)”, the “probe-labelled cysteine peptide fold change” value is -0.449. In the case of “DGLUCY_Q7Z3D6_265_APPGCLTPER (UniProt Q7Z3D6)” it was -0.427; in that of “DENND4A_Q7Z401_952_GSADCLPK (UniProt Q7Z401)”, 0.101; in that of “CUL3_Q13618_462+464_LKTECGCQFTSK (UniProt Q13618)”, -1.31.

For the target “COPE_O14579_225_CSPTLLLLNGQAACHMAQGR (UniProt O14579)”, the “probe-labelled cysteine peptide fold change” value was 0.158.

On to “DKC1_O60832_74_TTHYTPLACGSNPLKR (UniProt O60832)”, for which the “probe-labelled cysteine peptide fold change” value is -0.244. Next, “COQ8B_Q96D53_508_AHIACR (UniProt Q96D53)”: -1.08; “DDX20_Q9UHI6_98_CGLDLIVQAK (UniProt Q9UHI6)”: -0.579. Take “DDX50_Q9BQ39_242_LSVACFYGGTSYQSQINHIR (UniProt Q9BQ39)”: the “probe-labelled cysteine peptide fold change” value is -0.294.

With “DHX9_Q08211_1099_LQISHEAAACITGLR (UniProt Q08211)”, the “probe-labelled cysteine peptide fold change” value amounted to 0.171. Next, “DHX8_Q14562_1108_AICSGFFR (UniProt Q14562)”: 0.29.

On to “CRABP1_P29762_130_ELANDELILTFGADDVVCTR (UniProt P29762)”, for which the “probe-labelled cysteine peptide fold change” value came to 0.307. Take “COPB1_P53618_248_CIYNLLQSSSPAVKYEAAGTLVTLSSAPTAIK (UniProt P53618)”: the “probe-labelled cysteine peptide fold change” value was 0.0416. As to “DKK2_Q9UBU2_214_ICKPVLHQGEVCTK (UniProt Q9UBU2)”, the “probe-labelled cysteine peptide fold change” value was -0.0474.

As to CTSZ_Q9UBR2_179_ECHAIR (UniProt Q9UBR2), the “probe-labelled cysteine peptide fold change” value was found to be 2.23.

These data come from the supplement of paper PMC12067093, “Discovery and optimisation of a covalent ligand for TRIM25 and its application to targeted protein ubiquitination” (Chemical Science, 2025).
